Consider 14 compounds from PubChem BioAssay.

Experiment [1] can be described thus: inhibitors of TNFa-induced NFkB p65 translocation, primary screen, imaging, HUVEC, MLSMR starter and 10KST1 sets (AID 438;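 active = inhibition above 20% together with a positive visual image hit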;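 note: compound added about 3h40 before a 20 min TNFalpha stimulation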;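 for inhibition: signal is the nuclear over cytoplasmic p65 intensity ratio per well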). The note with it: HUVEC TNFa-induced p65 nuclear translocation; cell count: measured here: nuclei count (cytotoxicity indicator), at 2.08 µM; inhibition: at 2 µM, stronger effect = higher value, 0% TNFa-plus-vehicle, 100% no-TNFa wells.
The nature of experiment [2]: inhibitors of mutant huntingtin aggregation, primary screen, imaging, exon1htt(103Q)mCFP cells, high-content imaging (AID 483;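 active = visual image review flags a hit and inhibition of aggregation exceeds 20%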;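 note: compound exposure lasted 3 days before fixation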;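 for nuclei count: percent of the per-plate median nuclei count of sample wells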). The settings on record: exon1htt(103Q)mCFP cell line, aggregate imaging, at 2 µM; inhibition of aggregation: stronger effect = higher value; nuclei count: measured here: cell count, toxicity.
The nature of experiment [3]: inhibitors of E-selectin induction by TNFa, primary screen, imaging, HUVEC, immunofluorescence, MLSMR starter and 10KST1 sets (AID 487;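 active = visually confirmed hit in the image check and inhibition above 20%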;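 for inhibition: signal is fraction of cell area covered by stained E-selectin grains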;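 for nuclei count: 100% = median nuclei count of all wells on the same plate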). The note with it: HUVEC TNFalpha-induced E-selectin immunofluorescence imaging, at 2 µM; inhibition: stronger effect = higher value; nuclei count: measured here: cell number, toxicity.
Experiment [4] deals with Voltage-gated potassium channel subunit beta-2 (Rattus norvegicus) (UniProt P62483). Put plainly: KvBeta enzyme negative modulators, primary screen, biochemical, NADPH fluorescence (AID 622;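 active = fluorescence slope higher than the sample average by over 3 SD, cut at about -0.22 in these data, passing the limit was not always enough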;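 note: slope of raw intensity against log time taken from 70 to 1610 s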). The note with it: recombinant KvBeta, 4-cyanobenzaldehyde reduction, at 10 µM, stronger effect = higher value.
Sequence of Voltage-gated potassium channel subunit beta-2 (Rattus norvegicus) (P62483 whole entry, looked up): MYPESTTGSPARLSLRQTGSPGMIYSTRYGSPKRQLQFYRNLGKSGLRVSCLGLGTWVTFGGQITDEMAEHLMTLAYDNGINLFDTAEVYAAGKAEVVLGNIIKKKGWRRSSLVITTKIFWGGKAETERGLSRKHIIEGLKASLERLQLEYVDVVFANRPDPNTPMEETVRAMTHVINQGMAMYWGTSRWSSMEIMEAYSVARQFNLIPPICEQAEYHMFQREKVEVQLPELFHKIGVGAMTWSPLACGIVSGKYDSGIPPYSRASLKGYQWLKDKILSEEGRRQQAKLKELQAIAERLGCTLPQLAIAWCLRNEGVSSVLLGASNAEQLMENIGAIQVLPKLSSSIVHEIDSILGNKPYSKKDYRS
Experiment [5] shares this target. As to the kind of experiment: KvBeta positive modulators, primary screen, biochemical, NADPH fluorescence (AID 623).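 Note: fluorescence intensity change per second fitted from 20 to 320 s.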 The note with it: Recombinant KvBeta, NADPH fluorescence decrease slope, 10 min; at 10 µM; stronger effect = lower value.
Experiment [6] has as its target Alpha-2C adrenergic receptor (Homo sapiens) (UniProt P18825). As to the kind of experiment: modulators of alpha2C/GIRK thallium flux, primary screen, cell-based, HEK293 alpha2C/GIRK1/2 (AID 624;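 active = fluorescence slope after compound addition differing from the mean of all screened samples at 99.7% confidence, in either direction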;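 note: slope of fluorescence ratio to pre-addition baseline per second over 15 to 24 s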). The settings on record: thallium flux BTC fluorescence, at 10 µM, actives lie on both sides.
A short description of experiment [7]: inhibitors of Sendai virus-induced IRF3 signaling, primary screen, TLR/RLR signaling modifier project, cell-based, Sendai virus stimulus, luciferase, 10K MLSCN set (AID 602276;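 active = inhibition at or above 50% at 10 µM; inactive = inhibition below 50%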;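 note: firefly luciferase from ISG56 promoter only with Renilla not read in this screen; 0% = Sendai virus plus DMSO and 100% = medium plus DMSO without virus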). The note with it: HEK293 RL24 IRF3 luciferase reporter, at 10 µM, stronger effect = higher value. For orientation: A reporter such as luciferase makes a cellular process visible.
A short description of experiment [8]: inhibitors of poly I:C-induced TLR3 signaling, primary screen, cell-based, poly I:C stimulus, luciferase, 10K MLSCN set (AID 602277;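 active = inhibition of the reporter signal at or above 50%; inactive = inhibition below 50%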). The note with it: HEK293-TLR3 RL24 IRF3 luciferase reporter, at 10 µM, stronger effect = higher value.

By inhibition is commonly meant the relative decrease from the control value, in per cent.

Calls of active or inactive are those of the source.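 Rule for the calls, unless noted: active = NADPH fluorescence slope more negative than the mean of all samples by about 3 SD, 99.7% confidence; inactive = the rest.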

Sequence of Alpha-2C adrenergic receptor (Homo sapiens) (P18825 whole entry, looked up): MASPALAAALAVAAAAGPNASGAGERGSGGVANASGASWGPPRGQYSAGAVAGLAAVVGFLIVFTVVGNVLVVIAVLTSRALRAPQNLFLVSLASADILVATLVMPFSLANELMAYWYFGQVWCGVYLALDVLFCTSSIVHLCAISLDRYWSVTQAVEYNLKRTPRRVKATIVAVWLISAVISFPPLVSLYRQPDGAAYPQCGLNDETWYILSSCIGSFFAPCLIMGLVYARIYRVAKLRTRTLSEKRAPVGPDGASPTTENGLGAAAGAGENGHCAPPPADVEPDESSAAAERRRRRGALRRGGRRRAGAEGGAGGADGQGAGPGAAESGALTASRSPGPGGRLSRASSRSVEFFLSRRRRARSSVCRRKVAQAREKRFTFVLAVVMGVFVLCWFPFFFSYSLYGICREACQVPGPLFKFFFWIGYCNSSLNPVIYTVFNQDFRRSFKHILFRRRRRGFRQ

For `O=C(c1ccc(CNc2c(N3CCCC3)c(=O)c2=O)cc1)N1CCc2ccccc2C1`, the cell count in experiment [1] came out at 535. Also, the inhibition in experiment [1] is 2.3% (inactive); in experiment [3], -18.6% (inactive); in experiment [7] it was -7.92% (inactive); in experiment [8] it was 4.25% (inactive). In experiment [2], the inhibition of aggregation was -13.5% (inactive). Also, the nuclei count in experiment [2] worked out at 100%; in experiment [3], 108%. Further, in experiment [4], the fluorescence slope was -0.614 (inactive). For the same compound, the NADPH fluorescence slope in experiment [5] is 2.4e-05 (inactive). Besides, the slope in experiment [6] is 0.00541 (inactive).
Consider `Cc1c(NC(=O)c2nn(C)c(=O)c3ccccc23)c(=O)n(-c2ccccc2)n1C`, for which the cell count in experiment [1] was found to be 426. Further, the inhibition is 4.2% (inactive) in experiment [1], -56.3% (inactive) in experiment [3], 0.784% (inactive) in experiment [7] and -0.356% (inactive) in experiment [8]. The inhibition of aggregation in experiment [2] is -1.2% (inactive). For the same compound, the nuclei count is 98.9% in experiment [2] and 136% in experiment [3]. Also, the fluorescence slope in experiment [4] was -0.496 (inactive). For the same compound, the NADPH fluorescence slope in experiment [5] is -1.3e-05 (inactive). Further, the slope in experiment [6] is 0.00499 (inactive).
In the case of `COc1ccc(-c2nnc(SCC(=O)Nc3cc(C)on3)n2C)cc1OC`, the cell count in experiment [1] turned out to be 364. The inhibition in experiment [1] is 2.6% (inactive); in experiment [3], -12.1% (inactive); in experiment [7] it was -4.06% (inactive); in experiment [8], 25% (inactive). In experiment [2], the inhibition of aggregation was -9.8% (inactive). Also, the nuclei count amounted to 87.3% in experiment [2] and 108% in experiment [3]. The fluorescence slope in experiment [4] is -0.473 (inactive). Further, the NADPH fluorescence slope in experiment [5] was -1.3e-05 (inactive). Further, the slope in experiment [6] was 0.00613 (inactive).
In the case of `CCCN(CCC)CCNS(=O)(=O)c1ccc2c(c1)oc(=O)n2C`, in experiment [1], the cell count was 346. Also, the inhibition is -13.8% (inactive) in experiment [1], -106% (inactive) in experiment [3], 9.38% (inactive) in experiment [7] and 10.9% (inactive) in experiment [8]. In addition, in experiment [2], the inhibition of aggregation was -2.5% (inactive). In addition, the nuclei count in experiment [2] turned out to be 77.3%; in experiment [3] it was 119%. The fluorescence slope in experiment [4] is -0.427 (inactive). Moreover, the NADPH fluorescence slope in experiment [5] is -3.3e-05 (inactive). Moreover, in experiment [6], the slope was 0.00461 (inactive).
`Nc1nonc1-n1nnc(C(=O)c2ccccc2)c1-c1ccccc1`: the cell count in experiment [1] turned out to be 412. Also, the inhibition in experiment [1] was -20% (inactive); in experiment [3], 28.1% (inactive); in experiment [7], 10.9% (inactive); in experiment [8] it was 2.08% (inactive). The inhibition of aggregation in experiment [2] is 1.5% (inactive). Also, the nuclei count was found to be 110% in experiment [2] and 103% in experiment [3]. In addition, the fluorescence slope in experiment [4] is -0.571 (inactive). In addition, the NADPH fluorescence slope in experiment [5] was 7.3e-06 (inactive). The slope in experiment [6] is 0.00623 (inactive).
On to `COc1ccc(S(=O)(=O)NCCOc2ccccc2)cc1OC`, for which the cell count in experiment [1] worked out at 310. The inhibition is -3.3% (inactive) in experiment [1], -41.2% (inactive) in experiment [3], 12.3% (inactive) in experiment [7] and 22.2% (inactive) in experiment [8]. Also, in experiment [2], the inhibition of aggregation is 8.7% (inactive). The nuclei count in experiment [2] was determined as 95.3%; in experiment [3] it was 96.1%. In addition, the fluorescence slope in experiment [4] was -0.439 (inactive). Also, the NADPH fluorescence slope in experiment [5] was -3.7e-05 (inactive). Also, in experiment [6], the slope was 0.00599 (inactive).
`COc1ccccc1OCc1ccc(C(=O)Nc2ccncc2)o1`: the cell count in experiment [1] stood at 729. For the same compound, the inhibition in experiment [1] is -7.3% (inactive); in experiment [3], -69% (inactive); in experiment [7], 8.87% (inactive); in experiment [8], -20.1% (inactive). Besides, in experiment [2], the inhibition of aggregation was -9.4% (inactive). The results for the nuclei count in experiment [2] and in experiment [3] were 83.1% and 120%, respectively. Also, in experiment [4], the fluorescence slope is -0.508 (inactive). In addition, in experiment [5], the NADPH fluorescence slope was -5.2e-05 (inactive). Further, the slope in experiment [6] was 0.00528 (inactive).
Consider `Cc1cc(C)nc(N2CCC(C(=O)Nc3ccc4c(c3)CCC4)CC2)n1`, for which, in experiment [1], the cell count came to 338. Moreover, the inhibition in experiment [1] is 6.3% (inactive); in experiment [3], -103% (inactive); in experiment [7], 5.67% (inactive); in experiment [8], 24.8% (inactive). The inhibition of aggregation in experiment [2] is 17.6% (inactive). Moreover, the nuclei count in experiment [2] was 92%; in experiment [3], 120%. Besides, the fluorescence slope in experiment [4] was -0.405 (inactive). Also, the NADPH fluorescence slope in experiment [5] is -6.3e-05 (inactive). In addition, the slope in experiment [6] is 0.00372 (inactive).
As for `c1ccc(Cn2nnnc2CN2CCCC2)cc1`, the cell count in experiment [1] stood at 433. Besides, the inhibition is -9.4% (inactive) in experiment [1], -38.6% (inactive) in experiment [3], 14.5% (inactive) in experiment [7] and 19.4% (inactive) in experiment [8]. Also, the inhibition of aggregation in experiment [2] was 2.6% (inactive). The nuclei count came out at 100% in experiment [2] and 94% in experiment [3]. Further, in experiment [4], the fluorescence slope was -0.499 (inactive). The NADPH fluorescence slope in experiment [5] is -2.2e-05 (inactive). For the same compound, in experiment [6], the slope was 0.00601 (inactive).
Turning to `CC(C)(C)c1ccc(OCC(=O)O)cc1`, the cell count in experiment [1] worked out at 567. Moreover, the inhibition in experiment [1] was 3.1% (inactive); in experiment [3], -36% (inactive); in experiment [7], 7.32% (inactive); in experiment [8] it was 11.4% (inactive). In addition, in experiment [2], the inhibition of aggregation is 11.7% (inactive). In addition, the nuclei count in experiment [2] stood at 98%; in experiment [3], 96.2%. Besides, in experiment [4], the fluorescence slope was -0.599 (inactive). Moreover, in experiment [5], the NADPH fluorescence slope was -3.9e-05 (inactive). Moreover, the slope in experiment [6] was 0.00377 (inactive).
Take `Cc1cc2c(c(=O)o1)C(C13C=CC(CC1)C3)C(C#N)=C(N)O2` (centres undefined): the cell count in experiment [1] was found to be 326. Also, the inhibition is 5.3% (inactive) in experiment [1], -56.1% (inactive) in experiment [3], 5.92% (inactive) in experiment [7] and 13.6% (inactive) in experiment [8]. Moreover, the inhibition of aggregation in experiment [2] is -3.9% (inactive). Further, the nuclei count in experiment [2] amounted to 102%; in experiment [3] it was 118%. In experiment [4], the fluorescence slope is -0.499 (inactive). Besides, the NADPH fluorescence slope in experiment [5] was -5.8e-05 (inactive). Also, the slope in experiment [6] is 0.0051 (inactive).
For `COc1ccccc1N1CCN(S(=O)(=O)CC23CCC(CC2=O)C3(C)C)CC1` (centres undefined), the cell count in experiment [1] turned out to be 522. In addition, the inhibition is -8.1% (inactive) in experiment [1], -64.4% (inactive) in experiment [3], 9.34% (inactive) in experiment [7] and 25.6% (inactive) in experiment [8]. In addition, the inhibition of aggregation in experiment [2] is 20.7% (inactive). Further, the nuclei count in experiment [2] stood at 103%; in experiment [3] it was 157%. Moreover, in experiment [4], the fluorescence slope was -0.452 (inactive). In addition, the NADPH fluorescence slope in experiment [5] was -3.6e-05 (inactive). Also, the slope in experiment [6] was 0.00394 (inactive).
For the compound `COc1ccc(CCNC(=O)c2cc(C(C)C)on2)cc1OC`, the cell count in experiment [1] came out at 825. Further, the inhibition in experiment [1] is 9.2% (inactive); in experiment [3], 2.8% (inactive); in experiment [7], 2.63% (inactive); in experiment [8] it was 18.2% (inactive). The inhibition of aggregation in experiment [2] is -27% (inactive). Moreover, the nuclei count in experiment [2] is 102%; in experiment [3] it was 110%. For the same compound, the fluorescence slope in experiment [4] is -0.567 (inactive). Further, in experiment [5], the NADPH fluorescence slope was -1.2e-05 (inactive). Further, the slope in experiment [6] is 0.00632 (inactive).
For `CC(=O)Nc1cc(NC(C)=O)cc(C(=O)OCC(=O)N2CC(C)OC(C)C2)c1` (centres undefined), the cell count in experiment [1] is 492. The inhibition is -3.9% (inactive) in experiment [1], 6.9% (inactive) in experiment [3], 6% (inactive) in experiment [7] and 8.11% (inactive) in experiment [8]. The inhibition of aggregation in experiment [2] is 22.1% (inactive). For the same compound, the nuclei count in experiment [2] was 104%; in experiment [3] it was 109%. Further, in experiment [4], the fluorescence slope was -0.299 (inactive). Moreover, the NADPH fluorescence slope in experiment [5] was -4.8e-05 (inactive). The slope in experiment [6] is 0.00487 (inactive).
